According to PubChem BioAssay AID1159580 (chemical genetic matrix, 2015):
Out of some 5,500 compounds screened, about 2,000 (36%) were called active. Not shown: some 18% with an inconclusive outcome. Cut-off read from the data, not from the text of the source: active = normalized growth mostly below about 0.91 (no sharp cut-off); inconclusive = no clear call, values can overlap the other calls; inactive = mostly above about 0.92. This is one part of the list.

Assay: chemical genetic growth profiling, strain panel (AID 1159580);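 note: tested at 20 µM; growth read once vehicle control cultures reached saturation at 30 °C; 1 = growth at the plate median or of vehicle wells; lower values mean less growth of the strain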
Settings: growth OD

Measured: normalized growth

CCC(=O)O[C@H]1CCC2C3CCc4cc(O)ccc4C3CC[C@@]21C (some centres undefined)
active: S. cerevisiae deletion strains, locus YJR066W, strain TOR1, hits give low values 0.728 | S. cerevisiae deletion strains, locus YLR058C, strain SHM2, hits give low values 0.871 | S. cerevisiae deletion strains, locus YLR113W, strain HOG1, hits give low values 0.287 | S. cerevisiae deletion strains, locus YLR262C, strain YPT6 (second series), hits give low values 0.676 | S. cerevisiae deletion strains, locus YLR342W, strain FKS1 (second series), hits give low values 0.785 | S. cerevisiae deletion strains, locus YML120C, strain ndi1, hits give low values 0.881 | S. cerevisiae deletion strains, locus YNL183C, strain NPR1, hits give low values 0.755 | S. cerevisiae deletion strains, locus YNL233W, strain BNI4, hits give low values 0.784 | S. cerevisiae deletion strains, locus YOR231W, strain MKK1, hits give low values 0.483 | S. cerevisiae deletion strains, locus YPL106C, strain sse1, hits give low values 0.839 | S. cerevisiae deletion strains, locus YPL256C, strain CLN2, hits give low values 0.643 | S. cerevisiae strains, strain wild type, hits give low values 0.884
inactive: S. cerevisiae deletion strains, locus YJL187C, strain SWE1, hits give low values 0.995 | S. cerevisiae deletion strains, locus YJR043C, strain POL32, hits give low values 0.974 | S. cerevisiae deletion strains, locus YJR075W, strain HOC1, hits give low values 0.948 | S. cerevisiae deletion strains, locus YKL009W, strain mrt4, hits give low values 0.986 | S. cerevisiae deletion strains, locus YKL068W, hits give low values 1 | S. cerevisiae deletion strains, locus YKL085W, strain MDH1 (second series), hits give low values 0.936 | S. cerevisiae deletion strains, locus YKL085W, strain MDH1, hits give low values 0.936 | S. cerevisiae deletion strains, locus YKL160W, strain elf1, hits give low values 0.984 | S. cerevisiae deletion strains, locus YKL190W, strain CNB1, hits give low values 1 | S. cerevisiae deletion strains, locus YKR001C, strain vps1, hits give low values 0.927 | S. cerevisiae deletion strains, locus YKR026C, strain gcn3, hits give low values 0.971 | S. cerevisiae deletion strains, locus YKR091W, strain srl3, hits give low values 0.964 | S. cerevisiae deletion strains, locus YLL001W, strain dnm1, hits give low values 0.997 | S. cerevisiae deletion strains, locus YLL026W, hits give low values 1 | S. cerevisiae deletion strains, locus YLL041C, strain sdh2, hits give low values 1.01 | S. cerevisiae deletion strains, locus YLR027C, strain aat2, hits give low values 0.966 | S. cerevisiae deletion strains, locus YLR039C, strain RIC1, hits give low values 0.771 | S. cerevisiae deletion strains, locus YLR102C, strain apc9, hits give low values 1 | S. cerevisiae deletion strains, locus YLR221C, strain rsa3, hits give low values 0.967 | S. cerevisiae deletion strains, locus YLR258W, strain gsy2, hits give low values 1 | S. cerevisiae deletion strains, locus YLR262C, strain YPT6, hits give low values 0.797 | S. cerevisiae deletion strains, locus YLR268W, strain sec22, hits give low values 0.991 | S. cerevisiae deletion strains, locus YLR320W, strain mms22, hits give low values 0.969 | S. cerevisiae deletion strains, locus YLR330W, strain CHS5, hits give low values 0.984 | S. cerevisiae deletion strains, locus YLR342W, strain FKS1, hits give low values 0.972 | S. cerevisiae deletion strains, locus YLR357W, strain rsc2, hits give low values 0.954 | S. cerevisiae deletion strains, locus YLR370C, strain arc18, hits give low values 0.975 | S. cerevisiae deletion strains, locus YLR371W, strain rom2, hits give low values 1 | S. cerevisiae deletion strains, locus YLR384C, strain iki3, hits give low values 0.994 | S. cerevisiae deletion strains, locus YLR418C, strain cdc73, hits give low values 0.937 | S. cerevisiae deletion strains, locus YML016C, strain PPZ1, hits give low values 0.997 | S. cerevisiae deletion strains, locus YML032C, strain rad52, hits give low values 0.985 | S. cerevisiae deletion strains, locus YML124C, strain tub3, hits give low values 1 | S. cerevisiae deletion strains, locus YMR058W, strain fet3, hits give low values 0.977 | S. cerevisiae deletion strains, locus YMR078C, strain ctf18, hits give low values 1.02 | S. cerevisiae deletion strains, locus YMR125W, strain sto1, hits give low values 0.982 | S. cerevisiae deletion strains, locus YMR129W, hits give low values 0.979 | S. cerevisiae deletion strains, locus YMR205C, strain PFK2, hits give low values 0.929 | S. cerevisiae deletion strains, locus YMR223W, strain ubp8, hits give low values 0.956 | S. cerevisiae deletion strains, locus YMR231W, strain pep5, hits give low values 1.01 | S. cerevisiae deletion strains, locus YMR307W, strain GAS1, hits give low values 0.766 | S. cerevisiae deletion strains, locus YNL067W, strain RPL9B, hits give low values 0.974 | S. cerevisiae deletion strains, locus YNL071W, strain lat1, hits give low values 0.969 | S. cerevisiae deletion strains, locus YNL209W, strain ssb2, hits give low values 0.984 | S. cerevisiae deletion strains, locus YNL248C, strain rpa49, hits give low values 0.991 | S. cerevisiae deletion strains, locus YNL250W, strain rad50, hits give low values 0.998 | S. cerevisiae deletion strains, locus YNL271C, strain bni1, hits give low values 1.01 | S. cerevisiae deletion strains, locus YNL298W, strain CLA4, hits give low values 0.999 | S. cerevisiae deletion strains, locus YNL307C, strain MCK1, hits give low values 0.935 | S. cerevisiae deletion strains, locus YNL322C, strain KRE1 (second series), hits give low values 0.977 | S. cerevisiae deletion strains, locus YNR049C, strain mso1, hits give low values 0.986 | S. cerevisiae deletion strains, locus YNR052C, strain pop2, hits give low values 1 | S. cerevisiae deletion strains, locus YOL006C, strain TOP1, hits give low values 0.958 | S. cerevisiae deletion strains, locus YOL012C, strain htz1 1.25 | S. cerevisiae deletion strains, locus YOL147C, strain pex11, hits give low values 1 | S. cerevisiae deletion strains, locus YOR001W, strain rrp6, hits give low values 0.98 | S. cerevisiae deletion strains, locus YOR061W, strain CKA2, hits give low values 0.935 | S. cerevisiae deletion strains, locus YOR069W, strain VPS5, hits give low values 0.996 | S. cerevisiae deletion strains, locus YOR070C, strain gyp1, hits give low values 1 | S. cerevisiae deletion strains, locus YOR080W, strain dia2, hits give low values 0.979 | S. cerevisiae deletion strains, locus YOR083W, strain WHI5, hits give low values 0.976 | S. cerevisiae deletion strains, locus YOR106W, strain vam3, hits give low values 0.978 | S. cerevisiae deletion strains, locus YOR136W, strain idh2, hits give low values 1.02 | S. cerevisiae deletion strains, locus YOR144C, strain elg1, hits give low values 1.01 | S. cerevisiae deletion strains, locus YOR184W, strain ser1, hits give low values 0.96 | S. cerevisiae deletion strains, locus YOR265W, strain rbl2, hits give low values 0.994 | S. cerevisiae deletion strains, locus YOR270C, strain vph1, hits give low values 0.911 | S. cerevisiae deletion strains, locus YOR290C, strain snf2, hits give low values 0.939 | S. cerevisiae deletion strains, locus YOR316C, strain cot1, hits give low values 1.01 | S. cerevisiae deletion strains, locus YPL051W, strain arl3, hits give low values 1 | S. cerevisiae deletion strains, locus YPL078C, strain atp4, hits give low values 0.992 | S. cerevisiae deletion strains, locus YPL240C, strain hsp82, hits give low values 1 | S. cerevisiae deletion strains, locus YPR119W, strain clb2, hits give low values 0.995 | S. cerevisiae deletion strains, locus YPR141C, strain kar3, hits give low values 1.02 | S. cerevisiae deletion strains, locus YPR163C, strain tif3, hits give low values 1.02 | S. cerevisiae deletion strains, locus YPR167C, strain met16, hits give low values 1.01 | S. cerevisiae deletion strains, strain wtn01, hits give low values 1
